About 22,000 (6.9%) of roughly 320,000 compounds were called active. A call without a number means that no potency is given here. Another 27% or so got no clear call; they are omitted. Calls follow the shape of the dose curve; as a rule, active = well fitted inhibition curve with a large enough effect; inconclusive = small, poorly fitted or top-dose-only effect, or another doubt; inactive = no such curve, though single readings can be large or run the other way. Many of the other results were omitted from the sample, so actives are more common in it than they were.
Assay: Primary qHTS for delayed death inhibitors of the malarial parasite plastid, 96 hour incubation
Conditions: P. falciparum luciferase reporter growth; series mostly up to 28.7 µM
In short: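 Delayed-death screen, second-generation endpoint: infected erythrocytes, 2% hematocrit, 0.05% parasitemia final; 96 hours at 37 C, 5% CO2; luciferase detection reagent; luminescence decrease equals reduced growth.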
For O=C(Nc1cccc([N+](=O)[O-])c1)N1CCc2ccccc2C1, the Potency was “inactive”.
In the case of COc1cc(NC(=O)c2ccc(-c3csc(C)n3)cc2)c(OC)cc1Cl, the Potency is reported as 4.15 µM (active).
In the case of O=C(Nc1ccccc1N1CCCCC1)c1ccc2nccnc2c1, the Potency is reported as “inactive”.
For COCCCN1C(=O)c2ccc(C(=O)OCC(=O)NCc3ccccc3OC)cc2C1=O, the Potency was “inactive”.
In the case of CCOC(=O)C1(Cc2cccc(OC)c2)CCCN(C(=O)CCSC)C1 (stereo not given), the Potency is reported as 0.37 µM (active).
In the case of Cn1c(SCC(=O)N2CCCC2)nnc1-c1ccc2c(c1)OCO2, the Potency is reported as “inactive”.
With CC(C)(C)OC(=O)NNc1c2ccccc2nc2ccccc12 the Potency was “inactive”.
With COc1cc(C(=O)NCc2nnc(SCC(=O)c3ccc(Cl)cc3)o2)cc(OC)c1OC the Potency was “inactive”.
In the case of COc1ccc(-c2ccc(OC(=O)NC3CCS(=O)(=O)C3)cc2)cc1 (stereo not given), the Potency is reported as “inactive”.
In the case of O=C(N/N=C/c1cccc(OC(=O)c2ccc([N+](=O)[O-])cc2)c1)c1cccnc1, the Potency is reported as “inactive”.
In the case of CCCCC(=O)Nc1nc(C)c(-c2csc(Nc3ccc(Cl)cc3)n2)s1, the Potency is reported as 3.29 µM (active).
In the case of COc1ccc(CNC(=O)CCN2C(=O)c3ccccc3C2=O)cc1, the Potency is reported as “inactive”.
With O=C(NC1CCCCC1)c1cc([N+](=O)[O-])ccc1N1CCOCC1 the Potency was “inactive”.
For Cc1cccc(-n2c(N)c(C(=O)N3CCN(C)CC3)sc2=S)c1, the Potency was “inactive”.
With Cc1ccc(NS(=O)(=O)c2cc3c(cc2C)NC(=O)CO3)cc1 the Potency was “inactive”.
In the case of Cc1cc(S(=O)(=O)N2CCOCC2)ccc1OCC(=O)Nc1cccc(C(F)(F)F)c1, the Potency is reported as “inactive”.
For COC(=O)C1[C@H]2SC(C)(C)C(C(=O)OC)N2C(=O)N1Cc1nc2ccccc2s1 (stereo not given in full), the Potency was “inactive”.
For OC(CNC1CCCCC1)c1ccccc1 (stereo not given), the Potency was 9.28 µM (active).
For O=C(N/N=C/c1c[nH]c2ccccc12)c1cc2ccccc2o1, the Potency was “inactive”.
In the case of CCOC(=O)c1c(N=CN(C)C)c(C#N)c2n1CCCC2, the Potency is reported as “inactive”.
In the case of C[C@]12CC[C@@H]3c4ccc(O)cc4C[C@@H](CCCCCCCCCS(=O)CCCC(F)(F)C(F)(F)F)C3[C@@H]1CC[C@@H]2O (stereo not given in full), the Potency is reported as 6.01 µM (active).
In the case of O=C(CC1C(=O)NCCN1CC(c1ccccc1)c1ccccc1)NCC1CCOCC1 (stereo not given), the Potency is reported as “inactive”.
For Cc1ccc(C)c(OCCC(=O)OCC(=O)NC(=O)NCc2ccccc2)c1, the Potency was “inactive”.
For COc1ccc(OC)c(-c2csc(NC(=O)COC(=O)C3CC3)n2)c1, the Potency was “inactive”.
With COc1ccc(OC)c(Nc2nc(-c3ccc(O)c(O)c3)cs2)c1 the Potency was “inactive”.
In the case of CCOC(=O)c1csc(NC(=O)Nc2cccc(OC)c2)n1, the Potency is reported as “inactive”.
With CC(Oc1cc2oc(=O)c3c(c2cc1Cl)CCCC3)C(=O)NCc1ccncc1 (stereo not given) the Potency was “inactive”.
For CCCCCCC(=O)Nc1nc(C)c(-c2csc(Nc3cc(Cl)ccc3OC)n2)s1, the Potency was 2.62 µM (active).
With COc1ccc(NC(=O)CNC(=O)Cc2ccccc2)cc1OC the Potency was “inactive”.
In the case of COc1ccc(CCc2nnc(CCC(=O)NCc3cnn(-c4ccccc4C)c3)o2)cc1, the Potency is reported as 9.28 µM (active).
In the case of O=C(CCNC(=O)c1ccc([N+](=O)[O-])cc1)NC1CCCCC1, the Potency is reported as “inactive”.
With Cc1cccc(C(=O)NCCCN2CCCC2=O)c1 the Potency was “inactive”.
For O=C(NCCN1CCOCC1)c1cc(Sc2cccc(Cl)c2)nc2ccccc12, the Potency was 5.22 µM (active).
For CC(C)OCCCNC(=O)CN1C(=O)/C(=C/c2ccccc2F)Oc2ccccc21, the Potency was “inactive”.
In the case of CCOc1ccc(C(=O)Nc2ccc(CN3CCOCC3)cc2)cc1Cl, the Potency is reported as “inactive”.
In the case of COc1ccc(NC(=O)C2COc3ccccc3O2)cc1 (stereo not given), the Potency is reported as 1.17 µM (active).
In the case of Cc1ccc(Cl)cc1N1CCN(C(=O)c2cccc3c(=O)c(C)c(-c4ccccc4)oc23)CC1, the Potency is reported as 2.08 µM (active).
With O=C(/C=C/c1cccc([N+](=O)[O-])c1)OCC(=O)N1CCOCC1 the Potency was “inactive”.
For CC(=O)Oc1cc2c(C(=O)NCCN3CCOCC3)c(C)oc2c2ccccc12, the Potency was “inactive”.
For CSc1ccccc1OCc1cc(C(=O)N(C)CCc2c(C)n[nH]c2C)no1, the Potency was “inactive”.
For Cc1ccc(C)c(N2CCN(S(=O)(=O)c3c(C)[nH]c(C)c3C(=O)N3CCCC3)CC2)c1, the Potency was “inactive”.
In the case of COc1ccc(-c2csc(NC(=O)COC(=O)Cc3ccc(Cl)cc3Cl)n2)cc1, the Potency is reported as “inactive”.
For CN(Cc1cccnc1)C(=O)c1cc(COc2ccc3ncccc3c2)on1, the Potency was “inactive”.
With O=C(Nc1ccccc1Cl)Nn1cnnc1 the Potency was “inactive”.
For CCn1c(SCC(=O)Nc2ccc(OC)c(OC)c2)nnc1-c1c[nH]c2ccccc12, the Potency was 11.7 µM (active).
In the case of CCc1cc(=O)oc2c(C)c(OCC(=O)NCCN3CCOCC3)ccc12, the Potency is reported as “inactive”.
In the case of O=[N+]([O-])c1ccc(N/N=C/c2ccccc2)cc1, the Potency is reported as “inactive”.
For Cc1cccc(-n2ncc(Cl)c(Cl)c2=O)c1, the Potency was “inactive”.
For Cc1ccc(-n2c(N)c(C(=O)N3CCOCC3)sc2=S)c(C)c1, the Potency was “inactive”.
In the case of CC(CCn1cccn1)NC(=O)CCc1nnc(CCc2ccccc2)o1 (stereo not given), the Potency is reported as “inactive”.
For CCc1ccc(NC(=O)Cn2nc(C)c([N+](=O)[O-])c2C)cc1, the Potency was “inactive”.
With CCSc1ncnc2c(C#N)c3n(c12)CCCCC3 the Potency was 11.7 µM (active).
With O=C1CCCN1CCCNc1ncnc2c1[nH]c1ccccc12 the Potency was “inactive”.
For O=C(COc1ccccc1Cl)N1CCCCCCC1, the Potency was “inactive”.
For CCCCN(C)CCC(=O)Nc1ccc(Cl)cc1, the Potency was “inactive”.
In the case of C/C(=N\NC(=O)c1cccc([N+](=O)[O-])c1)c1cccnc1, the Potency is reported as “inactive”.
In the case of CCc1ccc(NC(=O)N[C@H](C(=O)O)C(C)CC)cc1 (stereo not given in full), the Potency is reported as “inactive”.
With O=C(CN1CCCCCC1)Nc1ccc(Br)cc1[N+](=O)[O-] the Potency was “inactive”.
In the case of O=C(c1cc(-c2ccc(Cl)cc2)on1)N1CCN(c2ccccc2)CC1, the Potency is reported as “inactive”.
For CCc1ccc(NC(=O)Cn2ncn3c(cc4ccccc43)c2=O)cc1, the Potency was 1.47 µM (active).
For Cc1cc2c(cc1C)N(Cc1ccccc1)C1=NCCCN12, the Potency was 7.38 µM (active).
With CCOC(=O)C(O)(c1ccc(N)c(OC)c1)C(F)(F)F (stereo not given) the Potency was 2.62 µM (active).
In the case of CCOC(=O)C(O)(c1ccc(N=Cc2ccccc2O)c(C)c1)C(F)(F)F (stereo not given), the Potency is reported as “inactive”.
With O=C(CN1CCCCCC1)Nc1ccc(Br)cc1Br the Potency was “inactive”.
For Cc1cccc(C(=O)NCCCN(C)CCCNC(=O)c2cccc(C)c2)c1, the Potency was “inactive”.
In the case of Cc1nnc(NC(=O)c2ccc3nccnc3c2)s1, the Potency is reported as “inactive”.
For CCOc1ccc(C(=O)N(Cc2ccc(N(C)C)cc2)C2CCS(=O)(=O)C2)cc1 (stereo not given), the activity change, negative = inhibition was 17.3% [at 5.75 µM] (inactive).
With Cc1cc(C)n(CC(C)NCc2c(C(=O)N3CCOCC3)nc3c(C)cccn23)n1 (stereo not given) the Potency was “inactive”.
For O=C(COC(=O)c1ccc2ncsc2c1)Nc1ccc(Cl)cc1, the Potency was “inactive”.
In the case of Cc1nc(-c2ccc(Cl)cc2)sc1C1(C)CC(c2ccccc2F)=NO1 (stereo not given), the Potency is reported as “inactive”.
In the case of COC(=O)Cc1ccc(OCC(=O)NC2CCCC2)cc1, the Potency is reported as “inactive”.
With COc1cccc(NC(=O)c2ccc(Cn3cc([N+](=O)[O-])cn3)o2)c1 the Potency was “inactive”.
In the case of O=C(NNc1c2ccccc2nc2ccccc12)c1cc2ccccc2cc1O, the Potency is reported as 3.7 µM (active).
In the case of CC(=O)c1sc(NC(=O)CCCOc2ccccc2C)nc1C, the Potency is reported as “inactive”.
In the case of Cn1c2c(c(=O)n(C)c1=O)C(c1cccc(F)c1)C(C#N)=C(N)O2 (stereo not given), the Potency is reported as “inactive”.
For CCOCC(=O)Nc1cc(OC)c(Cl)cc1OC, the Potency was “inactive”.
For Cc1nc(C)c(C(=O)N(c2ccc(C)c(C)c2)C(C(=O)NCc2ccco2)c2ccccc2)s1 (stereo not given), the Potency was 10.4 µM (active).
In the case of Cc1ccc(OCc2cc(C(=O)N(C)CCc3ccccc3)no2)cc1C, the Potency is reported as 13.1 µM (active).
With COc1cccc(CC(=O)Nc2ccc(-c3csc(C)n3)cc2)c1 the Potency was “inactive”.
For COc1ccc(/C(C)=N/N2CCOCC2)c(O)c1, the Potency was “inactive”.
With Cc1nc(C)c(-c2csc(NCCc3ccccc3)n2)s1 the Potency was “inactive”.
In the case of CC(=O)Nc1ccc(S(=O)(=O)Oc2ccc(Br)cc2C(=S)N2CCOCC2)cc1, the Potency is reported as “inactive”.
For O=C(N/N=C/c1cccnc1)c1cc2ccccc2cc1O, the Potency was “inactive”.
In the case of O=[N+]([O-])c1ccc2c(c1)C(N1CCOCC1)/C(=C/C1(O)CCCCC1)O2 (stereo not given), the Potency is reported as 1.65 µM (active).
In the case of COc1ccccc1C(=O)N/C(=C/c1ccco1)C(=O)Nc1ccc(C(=O)O)cc1, the Potency is reported as “inactive”.
For Cc1nn(CC(=O)Nc2ccc(F)cc2)c(=O)c2ccccc12, the Potency was “inactive”.
In the case of Cn1cc([N+](=O)[O-])c(C(=O)Nc2ccc3c(c2)OCCO3)n1, the Potency is reported as “inactive”.
With Cc1ccc(C)c(NC(=O)c2ccc3nccnc3c2)c1 the Potency was 8.28 µM (active).
In the case of CCCCC(=O)N/N=C(\C)CC(=O)Nc1cc(Cl)ccc1OC, the Potency is reported as “inactive”.
For COc1ccc(C(=O)NCC2CCCCC2)cc1S(=O)(=O)N1CCCC1, the Potency was “inactive”.
For COc1ccc(CCNC(=O)NS(=O)(=O)c2ccc(C)cc2)cc1OC, the Potency was “inactive”.
For Cc1c(C)c(C)c(S(=O)(=O)NCCc2ccccn2)c(C)c1C, the Potency was “inactive”.
In the case of O=C(COC(=O)C1(c2ccc(F)cc2)CCCC1)N1CCNC1=O, the Potency is reported as “inactive”.
With O=C(CNc1ccccc1N1CCCC1=O)Nc1cc(Cl)ccc1-n1cncn1 the Potency was “inactive”.
For CCc1ccc(OCC(=O)OC(C)C(=O)NC2CC2)cc1 (stereo not given), the Potency was “inactive”.
With Cc1cccc(-c2nc3ccc(C(=O)NCCN4CCN(C)CC4)cc3nc2-c2cccc(C)c2)c1 the Potency was 11.7 µM (active).
In the case of CSC(=S)N/N=C/c1c[nH]c2ccccc12, the Potency is reported as “inactive”.
With O=C(N/N=C/c1c[nH]c2ccccc12)c1ccccc1O the Potency was 11.7 µM (active).
In the case of Cc1ccsc1C(=O)OCC(=O)Nc1cccc(F)c1, the Potency is reported as “inactive”.
With CCC(CC)c1nnc(NC(=O)C2CCN(C(=O)c3ccco3)CC2)s1 the Potency was “inactive”.
For O=C(NCCN1CCOCC1)Nc1cccc(Cl)c1, the Potency was “inactive”.
In the case of N#Cc1ccccc1-n1c(N)c(C(=O)N2CCCC2)sc1=S, the Potency is reported as 3.7 µM (active).
With CN(C)C(CNC(=O)c1ccc(OCc2cn3ccccc3n2)cc1)c1ccco1 (stereo not given) the Potency was “inactive”.
For CC(C)c1nnc(NC(=O)COC(=O)/C=C/c2ccc([N+](=O)[O-])cc2)s1, the Potency was “inactive”.
In the case of Cc1cccc(N2CCN(C(=O)c3cnn4c(C(F)F)cc(-c5ccccc5)nc34)CC2)c1C, the Potency is reported as “inactive”.
Potency is read from the fitted curve at half-maximal effect.
